Measurements reported in PubChem BioAssay AID1159580 (chemical genetic matrix, 2015).
Where “and” joins values, the source holds several entries; their conditions need not be identical. Identical values can stand only once. The campaign covered roughly 5,500 compounds. About 2,000 (36%) were called active. Not shown: some 18% with an inconclusive outcome. Cut-off read from the data, not from the text of the source: active = normalized growth mostly below about 0.91 (no sharp cut-off); inconclusive = no clear call, values can overlap the other calls; inactive = mostly above about 0.92. Some of the results follow.

Test: chemical genetic growth profiling, strain panel (AID 1159580);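 note: tested at 20 µM; growth read once vehicle control cultures reached saturation at 30 °C; 1 = growth at the plate median or of vehicle wells; lower values mean less growth of the strain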
Conditions: S. cerevisiae deletion strains, growth OD

Measured: normalized growth

COc1ccc(-c2cc(=O)c3c(O)cc(O[C@@H]4O[C@H](CO[C@H]5O[C@H](C)[C@@H](O)[C@H](O)[C@@H]5O)[C@@H](O)[C@H](O)[C@H]4O)cc3o2)cc1O
inactive: locus YAL021C, strain ccr4, hits give low values 1.01 | locus YAL026C, strain drs2, hits give low values 1.05 | locus YAL030W, strain snc1, hits give low values 1.02 | locus YBL061C, strain skt5, hits give low values 1.02 | locus YBR009C, strain hhf1, hits give low values 1.01 | locus YBR021W, strain FUR4, hits give low values 1.03 | locus YBR023C, strain chs3, hits give low values 1.01 | locus YBR171W, strain sec66, hits give low values 1.02 | locus YBR229C, strain ROT2, hits give low values 0.994 | locus YBR231C, strain swc5, hits give low values 1.02 | locus YBR279W, strain paf1, hits give low values 1.01 | locus YCL011C, strain gbp2, hits give low values 1.01 | locus YCL016C, strain dcc1, hits give low values 1.02 | locus YCL029C, strain bik1, hits give low values 0.986 | locus YCL061C, strain MRC1, hits give low values 1.01 | locus YCL069W, strain vba3, hits give low values 1.03 | locus YCR088W, strain abp1, hits give low values 1.01 | locus YDL005C, strain med2, hits give low values 1.02 | locus YDL035C, strain GPR1, hits give low values 0.983 | locus YDL040C, strain nat1, hits give low values 1 | locus YDL074C, strain BRE1, hits give low values 1.02 | locus YDL101C, strain DUN1, hits give low values 0.995 | locus YDL185W, strain tfp1, hits give low values 0.969 | locus YDL192W, strain arf1, hits give low values 0.985 | locus YDR001C, strain nth1, hits give low values 1.01 | locus YDR069C, strain doa4, hits give low values 1.02 | locus YDR101C, strain arx1, hits give low values 1 | locus YDR137W, strain rgp1, hits give low values 1.03 | locus YDR150W, strain NUM1, hits give low values 0.99 | locus YDR159W, strain sac3, hits give low values 1.02 | locus YDR162C, strain NBP2, hits give low values 0.972 | locus YDR195W, strain ref2 1.04 | locus YDR297W, strain sur2, hits give low values 1.01 | locus YDR318W, strain mcm21, hits give low values 1 | locus YDR334W, strain swr1, hits give low values 1.02 | locus YDR335W, strain msn5, hits give low values 1.01 | locus YDR388W, hits give low values 0.991 | locus YDR392W, strain spt3, hits give low values 0.987 | locus YDR502C, strain sam2, hits give low values 0.993 | locus YEL003W, strain gim4, hits give low values 1.02 | locus YEL037C, strain rad23, hits give low values 1.01 | locus YEL061C, strain CIN8 (second series), hits give low values 1.03 | locus YEL061C, strain CIN8, hits give low values 0.997 | locus YER015W, strain faa2, hits give low values 1.01 | locus YER016W, strain bim1, hits give low values 1.02 | locus YER110C, hits give low values 0.979 | locus YER111C, strain swi4, hits give low values 1 | locus YER155C, strain BEM2 (second series), hits give low values 1 | locus YER155C, strain BEM2, hits give low values 0.995 | locus YER167W, strain BCK2, hits give low values 0.981 | locus YFR010W, strain ubp6, hits give low values 1.02 | locus YGL078C, strain dbp3, hits give low values 1 | locus YGL086W, strain mad1, hits give low values 1.01 | locus YGL167C, strain pmr1, hits give low values 1.01 | locus YGL173C, strain kem1, hits give low values 1.04 | locus YGL227W, strain vid30, hits give low values 1.01 | locus YGL240W, strain doc1, hits give low values 1.04 | locus YGL248W, strain PDE1, hits give low values 0.999 | locus YGL253W, strain hxk2, hits give low values 1 | locus YGR078C, strain PAC10, hits give low values 1.01 | locus YGR135W, strain pre9, hits give low values 0.956 | locus YGR252W, strain gcn5, hits give low values 1.04 | locus YHR013C, strain ard1, hits give low values 1.02 | locus YHR027C, strain rpn1, hits give low values 1.02 | locus YHR030C, strain SLT2, hits give low values 0.985 and 1 | locus YHR079C, strain IRE1 (second series), hits give low values 0.991 | locus YHR079C, strain IRE1, hits give low values 0.996 | locus YHR094C, strain hxt1, hits give low values 0.977 | locus YHR129C, strain ARP1, hits give low values 0.988 | locus YHR142W, strain chs7, hits give low values 0.978 | locus YHR200W, strain rpn10, hits give low values 0.989 | locus YIL066C, strain RNR3, hits give low values 0.994 | locus YIL073C, strain SPO22, hits give low values 0.963 | locus YIL125W, strain kgd1, hits give low values 1.01 | locus YIR030C, strain dcg1, hits give low values 0.985 | locus YJL092W, strain hpr5, hits give low values 1.02 | locus YJL095W, strain BCK1 (second series), hits give low values 1.01 | locus YJL095W, strain BCK1, hits give low values 1.01 and 0.997 | locus YJL115W, strain asf1, hits give low values 1.03 | locus YJL129C, strain trk1, hits give low values 1.03 | locus YJL134W, strain LCB3, hits give low values 0.988 | locus YJL154C, strain vps35, hits give low values 1.02 | locus YJL164C, strain tpk1, hits give low values 1.02 | locus YJL166W, strain qcr8, hits give low values 1.02 | locus YJL168C, strain set2, hits give low values 1 | locus YJL187C, strain SWE1 (second series), hits give low values 1 | locus YJL187C, strain SWE1, hits give low values 1.01 | locus YJR043C, strain POL32, hits give low values 1.02 | locus YJR066W, strain TOR1, hits give low values 0.981
